Inconclusive results are not listed. Calls of active or inactive are those of the source. The call rests on the fitted dose curve; in most records, active means well fitted inhibition curve with a large enough effect; inconclusive means small, poorly fitted or top-dose-only effect; inactive means flat fitted curve, though single readings scatter.
Tests used:
CRL-7250 = normal cell line; test: Cytotoxic Profiling of Annotated Libraries Using Quantitative High-Throughput Screening (AID 1296008); details: Five cell lines viability, CellTiter-Glo ATP luminescence, 48-72 h; max response: stronger effect = lower value; on max response: on the % scale 0 is the no-effect control and ±100 the full control effect
How it was run: (§1)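 Cells exposed to compounds for 48 or 72 hr at 37 degrees Celsius. Viability read as ATP-coupled luminescence with CellTiter-Glo after 10 min at room temperature.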

HEK293 = test: as above; details: Five cell lines viability, CellTiter-Glo ATP luminescence, 48-72 h; max response: stronger effect = lower value
How it was run: as §1

HaCat = test: as above; details: Five cell lines viability, CellTiter-Glo ATP luminescence, 48-72 h; max response: stronger effect = lower value
How it was run: as §1

KB-3-1 = test: as above; details: Five cell lines viability, CellTiter-Glo ATP luminescence, 48-72 h; max response: stronger effect = lower value
How it was run: as §1

NIH3T3 = test: as above; details: Five cell lines viability, CellTiter-Glo ATP luminescence, 48-72 h; max response: stronger effect = lower value
How it was run: as §1

SC27B = test: qHTS profiling for inhibitors of Plasmodium falciparum proliferation (AID 504749);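 further: 0% = DMSO vehicle and full inhibition = artemisinin control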; details: P. falciparum in erythrocytes, SYBR Green DNA, 72 h; series mostly up to 28.7 µM
How it was run: (§2)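 Readout was DNA-dye fluorescence from lysed cultures, ex 485/em 535 nm. Parasitized red cells had grown 72 h with compound; data scaled between 0.29 uM artemisinin and DMSO wells and corrected using vehicle-only plates.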

TAB109 = test: as above; details: P. falciparum in erythrocytes, SYBR Green DNA, 72 h; series mostly up to 28.7 µM
How it was run: as §2

TAB113 = test: as above; details: P. falciparum in erythrocytes, SYBR Green DNA, 72 h; series mostly up to 28.7 µM
How it was run: as §2

TAB165 = test: as above; details: P. falciparum in erythrocytes, SYBR Green DNA, 72 h; series mostly up to 28.7 µM
How it was run: as §2

W2 = test: as above; details: P. falciparum in erythrocytes, SYBR Green DNA, 72 h; series mostly up to 28.7 µM
How it was run: as §2

Measured: max response
Further: nearly all actives have a fitted effect of over 60% in size.

COC(=O)C1(O)C(OC(C)=O)CCC2C3(CC(c4ccoc4)OC3=O)C(C)=CCC21C(=O)OC (centres undefined)
inactive: CRL-7250 -2.77% | HEK293 4.98% | HaCat | KB-3-1 9.04% | NIH3T3

COc1ccc(C2(O)c3c(ccc4c3OC(C)(CCC=C(C)C)C=C4)NC(=O)C2OC)cc1 (centres undefined)
inactive: CRL-7250 | HEK293 -6.81% | HaCat | KB-3-1 5.8% | NIH3T3

O=C(/C=C/N1C[C@@H]2C[C@@H]1CN2c1ccccn1)c1ccccc1O
inactive: CRL-7250 | HEK293 4.78% | HaCat 3.55% | KB-3-1 | NIH3T3

NC[C@@H]1O[C@@H](O[C@@H]2[C@@H](O[C@@H]3O[C@H](CO)[C@@H](O)[C@H]3O)[C@H](O)[C@@H](N)C[C@H]2N)[C@@H](N)[C@H](O)[C@H]1O
inactive: CRL-7250 | HEK293 -4.01% | HaCat | KB-3-1 | NIH3T3

C=Cc1cc2oc(-c3ccc(O)c(F)c3)nc2cc1O
inactive: CRL-7250 | HEK293 -3.32% | HaCat -11% | KB-3-1 | NIH3T3

COc1cc(/C=C/C(=O)OC[C@H]2O[C@@H](OC3OC=C(C(=O)O)C4C(O)CC(C)(O)C34)[C@H](O)[C@@H](O)[C@@H]2O)cc(OC)c1O (some centres undefined)
inactive: CRL-7250 -14.2% | HEK293 -83.6% | HaCat | KB-3-1 9.94% | NIH3T3 4.03%

COc1ccnc2[nH]cc(C(=O)C(=O)N3CCN(C(=O)c4ccccc4)CC3C)c12 (centres undefined)
inactive: CRL-7250 0.507% | HEK293 -0.0222% | HaCat | KB-3-1 | NIH3T3 -4.76%

CC(NC(=O)[C@H](Cc1ccccc1)NC(=O)OCc1ccccc1)C(=O)CF (some centres undefined)
inactive: CRL-7250 | HEK293 -1.18% | HaCat | KB-3-1 | NIH3T3 2.43%

O=C(OCC(O)CO[C@@H]1O[C@H](C(=O)O)[C@@H](O)[C@H](O)[C@H]1O)c1ccccc1 (some centres undefined)
inactive: CRL-7250 4.18% | HEK293 -2.05% | HaCat | KB-3-1 0.261% | NIH3T3 0.296%

C/C(=C\CCC(C)C1CC(O)C2(C)C3CCC4C(C)(C)C(OC5OCC(O)C(O)C5O)CCC45CC35CC(O)C12C)C(=O)O (centres undefined)
inactive: CRL-7250 3.53% | HEK293 0.956% | HaCat 3.75% | KB-3-1 9.72% | NIH3T3

C/C=C1/[C@H](O[C@@H]2O[C@H](CO)[C@@H](O)[C@H](O)[C@H]2O)OC=C2C(=O)O[C@@H]3C[C@@H](C(C)CO)[C@H](COC(=O)C[C@H]21)[C@H]3C (some centres undefined)
inactive: CRL-7250 3.26% | HEK293 -21.8% | HaCat | KB-3-1 | NIH3T3 1.25%

C[C@H]1CC[C@@]2(OC1)O[C@H]1CC3C4CC[C@H]5C[C@@H](O[C@@H]6O[C@H](CO)[C@H](O[C@@H]7O[C@H](CO)[C@@H](O)[C@H](O[C@@H]8OC[C@@H](O)[C@H](O)[C@H]8O)[C@H]7O[C@@H]7O[C@H](CO)[C@@H](O)[C@H](O)[C@H]7O)[C@H](O)[C@H]6O)[C@H](O)C[C@]5(C)C4=CC(=O)[C@]3(C)[C@H]1[C@@H]2C (some centres undefined)
inactive: CRL-7250 -0.886% | HEK293 3.61% | HaCat | KB-3-1 | NIH3T3

CC1(C)[C@H]2C[C@H](C/C=C\CCCC(=O)O)[C@@H](NC(=O)c3csc4ccc(O)cc34)[C@@H]1C2
inactive: CRL-7250 -1.76% | HEK293 4.16% | HaCat | KB-3-1 | NIH3T3

Nc1ncnc2c1C(=O)N(c1ccc(C3CCC(CC(=O)O)CC3)cc1)CCO2 (centres undefined)
inactive: CRL-7250 2.41% | HEK293 -15.1% | HaCat | KB-3-1 | NIH3T3

Cc1nnc(-c2sc(NC(=O)[C@H](C(C)C)n3c(=O)[nH]c4ccccc4c3=O)nc2C)o1
inactive: CRL-7250 -59.8% | HEK293 -6.7% | HaCat -23.8% | KB-3-1 8.7% | NIH3T3

COc1ccc(C(=O)OC2C3C=COC(OC4OC(CO)C(O)C(O)C4O)C3C3(CO)OC23)cc1OC (centres undefined)
inactive: CRL-7250 -2.32% | HEK293 1.41% | HaCat | KB-3-1 3.28% | NIH3T3 -4.72%

CCOC(=O)C(CCc1ccccc1)NC(C)C(=O)N1Cc2ccccc2CC1C(=O)O (centres undefined)
inactive: SC27B | TAB109 | TAB113 | TAB165 | W2 | CRL-7250 -6.01% | HEK293 -4.89% | HaCat -10.9% | KB-3-1 -4.78% | NIH3T3

O=[N+]([O-])c1cc(Cl)ccc1S(=O)(=O)N1CCN(Cc2ccccc2)CC1
inactive: CRL-7250 -3.5% | HaCat | KB-3-1 -13.2% | NIH3T3
